Here are results for seven compounds from PubChem BioAssay (NCATS).

Assay [1] concerns Zika virus NS2B-NS3 protease (linked construct). In words: Primary screen NINDS Rhodamine qHTS for Zika virus inhibitors (AID 1347160). Also: nearly all actives have a fitted effect of over 55% in size. A digest of the protocol: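 Aprotinin served as in-plate control. Conditions: 25 nM linked NS2B-NS3, pH 8.0 Tris buffer, titrated compounds, 15 min preincubation and 15 min reaction with 1.5 microM Rhod110 substrate at room temperature.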
In assay [2] the target is Calcium and integrin-binding protein 1 (Homo sapiens) (UniProt Q99828). In words: Primary qHTS for Identification of Calcium Integrin Binding Protein 1 (CIB1) Competitor (AID 1508620).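 Also: GST tagged CIB1 binding a fluorescein labelled alphaIIb integrin peptide tracer; top concentration of the series differs between compounds; % is scaled to controls: 0 for no effect and ±100 for the full control effect.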 A digest of the protocol: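 CIB1-GST (1 uM final) and compound incubated 15 min at room temperature before adding FITC-alphaIIb peptide tracer (100 nM final). Competition for binding read by fluorescence polarization (ex 480, em 540) after another 15 min at room temperature.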
For orientation: qHTS replaces the single test concentration by a dilution series.

The target in assay [3] is Glutathione peroxidase 1 (Homo sapiens) (UniProt P07203). In words: Primary qHTS Assay for Inhibitors of Recombinant Selenoprotein Glutathione Peroxidase 1 (GPX1) (AID 1845191). Also: nearly all actives have a fitted effect of over 65% in size. A digest of the protocol:
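NADPH consumption tracked by fluorescence at 340/450 nm between t=0 and t=15 min, room temperature. Final mix: 10 nM GPX1, 100 nM glutathione reductase, 1 mM GSH, 0.5 mM NADPH, 0.5 mM cumene hydroperoxide, 0.01% BSA; 30 min compound–enzyme preincubation.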

In assay [4] the target is Phospholipid hydroperoxide glutathione peroxidase GPX4 (Homo sapiens) (UniProt P36969). In words: Primary qHTS Assay for Inhibitors of Recombinant Selenoprotein Glutathione Peroxidase 4 (GPX4) (AID 1845192). Also: nearly all actives have a fitted effect of over 65% in size. The following applies: outcome: dose series up to 50 µM unless noted. A digest of the protocol:
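NADPH consumption followed by fluorescence at 340/450 nm, t=0 and after 15 min at room temperature. Reaction started with cumene hydroperoxide (0.5 mM final) after 30 min compound–GPX4 preincubation; final 200 nM GPX4, 100 nM GR, 1 mM GSH, 0.5 mM NADPH.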

The target of assay [5] is Luciferin 4-monooxygenase (Photinus pyralis) (UniProt P08659). As to the kind of experiment: Primary firefly luciferase (FLuc) qHTS assay for identification of artifact compounds. (AID 1845220). Also: nearly all actives have a fitted effect of over 60% in size. A digest of the protocol: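 FLuc 10 nM; luciferin 10 uM; ATP 10 uM; Tris-acetate pH 7.6, Mg-acetate 10 mM; 15 min RT preincubation; 5 min reaction; luminescence.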
For assay [6], the system named is Nanoluciferase (engineered Oplophorus gracilirostris luciferase). In words: Primary Nanoluciferase (NLuc) qHTS assay for identification of artifact compounds. (AID 1845222).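 Also: NLuc secreted into diluted conditioned medium of S16 cells; 0% = DMSO and -100% = no enzyme.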 A digest of the protocol:
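NLuc from S16 cell medium (1:55) plus test compounds, 15 min, room temperature. Luminescence after Nano-Glo (1:100) addition, 5 min.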

The nature of assay [7]: Primary redox qHTS assay for identification of artifact compounds. (AID 1845223).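 Also: 0% = DMSO and 100% = reference compound.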 A digest of the protocol:
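Redox-cycling detection via DTT (250 uM final) oxidation coupled to Amplex Red (25 uM)/HRP (250 mU/mL) in HBSS. 15 min preincubation plus 30 min after DTT, room temperature. Ex/Em 525/598 nm; 4-parameter Hill fit against DMSO and 10 uM DA3003.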

The test system of assay [8] is HaCat. As to the kind of experiment: Cytotoxic Profiling of Annotated Libraries Using Quantitative High-Throughput Screening (AID 1296008). Also: nearly all actives have a fitted effect of over 60% in size. As to max response: % is scaled to controls: 0 for no effect and ±100 for the full control effect. The following applies: Five cell lines viability, CellTiter-Glo ATP luminescence, 48-72 h; max response: hits give low values. A digest of the protocol:
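Cytotoxicity was measured as CellTiter-Glo ATP luminescence, read after 10 min at room temperature. Compound treatment of the cells lasted 48 or 72 hr at 37 degrees Celsius in a qHTS format.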
(ATP-based viability assays read luminescence as a measure of living cells.)

The subject of assay [9] is C33A. In words: Primary qHTS to identify gynecologic anti-cancer compounds using libraries of approved drugs and bioactive compounds (AID 1345084). Also: nearly all actives have a fitted effect of over 55% in size. Also: potency is read from the fitted curve at half-maximal effect. The following applies: Gynecologic cancer cell panel viability, ATPlite luminescence, 48 h; series mostly up to 57.5 µM. A digest of the protocol:
(§1)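 Cells, 1,000 per well, plated 16 h, then exposed 48 h at 37 C to compounds. Viability by ATPlite luminescence after 15 min at room temperature.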

Assay [10] has as its system CASKI. The assay is described as above. The following applies: Gynecologic cancer cell panel viability, ATPlite luminescence, 48 h; series mostly up to 57.5 µM. A digest of the protocol:
as §1

Assay [11] deals with Es-2. The description is as above. To be noted: Gynecologic cancer cell panel viability, ATPlite luminescence, 48 h; series mostly up to 57.5 µM. A digest of the protocol: as §1
For assay [12], the system named is HeLa. The description is as above. To be noted: Gynecologic cancer cell panel viability, ATPlite luminescence, 48 h; series mostly up to 57.5 µM. A digest of the protocol: as §1
In assay [13] the test system is Hek293T. Described as above. To be noted: Gynecologic cancer cell panel viability, ATPlite luminescence, 48 h, control line for the selectivity index; series mostly up to 57.5 µM. A digest of the protocol: as §1
Assay [14] relates to JEG-3. The description is as above. To be noted: Gynecologic cancer cell panel viability, ATPlite luminescence, 48 h; series mostly up to 57.5 µM. A digest of the protocol:
as §1

Assay [15] deals with OV90. The assay is described as above. The following applies: Gynecologic cancer cell panel viability, ATPlite luminescence, 48 h; series mostly up to 57.5 µM. A digest of the protocol:
as §1

The subject of assay [16] is Tov-21-G. The assay is described as above. The following applies: Gynecologic cancer cell panel viability, ATPlite luminescence, 48 h; series mostly up to 57.5 µM. A digest of the protocol:
as §1

Assay [17] concerns Tov112D. Described as above. To be noted: Gynecologic cancer cell panel viability, ATPlite luminescence, 48 h; series mostly up to 57.5 µM. A digest of the protocol:
as §1

The nature of assay [18]: Primary qHTS for inhibitors of nuclear receptor binding SET domain protein 2 (NSD2) in an isogenic RCH-ACV NSD2 p.E1099K mutant (9B) (AID 1645876). Also: potency is read from the fitted curve at half-maximal effect; nearly all actives have a fitted effect of over 70% in size.
Assay [19] in a line: Primary qHTS for inhibitors of nuclear receptor binding SET domain protein 2 (NSD2) in an RCH-ACV wild type WT cells (2C) (AID 1645877). Also: potency is read from the fitted curve at half-maximal effect; nearly all actives have a fitted effect of over 70% in size.

SMILES strings stand for the structures. Unmarked numbers belong to inactive results. Inconclusive results are not listed. Active and inactive are the calls of the source. Calls follow the shape of the dose curve; as a rule, active = well fitted curve in the direction sought with a large enough effect; inconclusive = small, poorly fitted or top-dose-only effect, or another doubt; inactive = no such curve, though single readings can be large; an effect the other way counts as inactive or inconclusive.

Glutathione peroxidase 1 (Homo sapiens), sequence (P07203 whole entry, looked up): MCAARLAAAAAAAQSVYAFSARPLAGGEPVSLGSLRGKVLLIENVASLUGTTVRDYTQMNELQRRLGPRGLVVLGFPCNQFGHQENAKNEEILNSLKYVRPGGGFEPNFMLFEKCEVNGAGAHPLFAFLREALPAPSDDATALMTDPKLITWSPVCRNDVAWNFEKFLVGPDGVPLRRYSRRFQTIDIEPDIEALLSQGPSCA
Phospholipid hydroperoxide glutathione peroxidase GPX4 (Homo sapiens), sequence (P36969 whole entry, looked up): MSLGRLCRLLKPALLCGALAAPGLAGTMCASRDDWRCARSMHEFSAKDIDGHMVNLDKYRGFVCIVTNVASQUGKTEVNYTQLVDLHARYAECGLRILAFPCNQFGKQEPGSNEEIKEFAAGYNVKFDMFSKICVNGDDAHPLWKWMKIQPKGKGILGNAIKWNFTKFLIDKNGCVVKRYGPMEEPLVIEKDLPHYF
Calcium and integrin-binding protein 1 (Homo sapiens), sequence (Q99828 whole entry, looked up): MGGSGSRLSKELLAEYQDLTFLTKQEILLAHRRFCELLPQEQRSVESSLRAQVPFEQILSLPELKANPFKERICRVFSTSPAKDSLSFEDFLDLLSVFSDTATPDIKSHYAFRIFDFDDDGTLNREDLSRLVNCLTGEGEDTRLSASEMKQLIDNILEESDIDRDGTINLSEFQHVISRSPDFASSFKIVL

As to `CNc1ccc([N+](=O)[O-])cc1-n1cnc(-c2ccc(C(F)(F)F)cc2)c1`, the Potency entry in assay [1], in assay [3], in [4], in [5], in assay [6] and in assay [7] was “inactive” in each case. Further, the Potency result in assay [9], in [10], in assay [11], in [12], in assay [13] and in [14] was “inactive” each time. In addition, the Potency result in [15], in assay [16] and in assay [17] was “inactive” each time. In [2], the outcome was inactive. Moreover, the max response in assay [8] is -13.4%.
As to `CC(=O)c1c(OCCN2CCCCC2)c(OCCC(C)c2ccc(F)cc2)c2oc(C)nc2c1C` (stereo not given), the Potency result in [1], in assay [3], in [5], in assay [7], in assay [9] and in assay [10] was “inactive” in each case. Moreover, the Potency entry in assay [11], in [12], in assay [14], in assay [15], in assay [16] and in assay [17] was “inactive” throughout. The result in [2] and in assay [8] was inactive.
Take `Cc1ccccc1C(=O)Nc1ccc(C(=O)N2CCC[C@@H](O)c3cc(Cl)ccc32)c(C)c1`: the Potency result in assay [1], in [3], in [4], in [5], in assay [6] and in assay [7] was “inactive” each time. Also, the Potency result in assay [9], in assay [10], in assay [11], in [12], in [13] and in [14] was “inactive” each time. Moreover, the Potency result in [15], in assay [16] and in [17] was “inactive” in each case. Besides, the outcome in assay [2] was inactive. Moreover, the max response in assay [8] was -22.4%.
`CCN(CC)c1ccc(C(=C2C=CC(=[N+](CC)CC)C=C2)c2cc(S(=O)(=O)O)ccc2S(=O)(=O)[O-])cc1`: in [2], the result was inactive. The Potency entry in assay [3] and in assay [4] was “inactive” throughout. In addition, the Potency is 10 µM (active) in assay [9]; 28.2 µM (active) in assay [11]; 12.6 µM (active) in [13]; 12.6 µM (active) in [15]; 25.1 µM (active) in [16].
Consider `OCC(CO)(CO)NCC(O)Cn1c2ccc(Cl)cc2c2cc(Cl)ccc21` (stereo not given), for which the Potency entry in assay [1], in assay [3], in assay [5], in assay [9], in [10] and in assay [11] was “inactive” throughout. For the same compound, the Potency entry in assay [12], in [13], in [14], in assay [15], in [16] and in [17] was “inactive” in each case. Moreover, the result in assay [2] was inactive. For the same compound, the Potency in assay [18] and in assay [19] was 20.5 µM (active) in each case. In [8], the max response was 1.65%.
For the compound `COCCOCCOc1ccc(C2=N[C@@](C)(C(=O)O)CS2)c(O)c1`, the outcome in [2] was inactive. The Potency in [19] was 10.3 µM (active). The Potency result in [3], in [5], in assay [6], in assay [9], in assay [10] and in assay [11] was “inactive” in each case. In addition, the Potency result in assay [12], in [13], in assay [14] and in [16] was “inactive” each time. In addition, the max response in assay [8] is -22.3%.
Consider `C/C=C(/COC(=O)/C(C)=C/C)C(=O)OC/C=C/c1ccc(OC)cc1`, for which the Potency entry in assay [1], in assay [3], in [4], in [5], in assay [7] and in [9] was “inactive” in each case. Besides, the Potency result in assay [10], in assay [11], in assay [12], in assay [13], in assay [14] and in assay [15] was “inactive” throughout. Further, the Potency result in assay [16] was “inactive”. For the same compound, the outcome in assay [2] and in assay [8] was inactive.
